Shown are actives, neighbours in structure and some others; about 3.8% of the full set was active somewhere.
HT1080NT lethal: kills 2HG-producing HT-1080-NT fibrosarcoma cells | actives 1.6% (n = 360,000) | HT-1080-NT fibrosarcoma viability, CellTiter-Glo ATP luminescence, 48 h | Potency, µM (doses to about 46.1 µM), inactives show top-dose activity, negative = less viability, usual class: cytotoxic;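 note: NT is the 2HG producing partner of a matched IDH1 knockdown line; 0% = DMSO-treated cells and -100% = media-only wells without cells; nearly all actives have a fitted effect of over 55% in size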
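Fibrosarcoma NT cells, 750 per well in 5% FBS RPMI, were exposed to compound for 48 hours. Viability: CellTiter-Glo luminescence.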
ATXN2 expr inh: inhibitors of ATXN2 expression | Potency, µM (highest dose often 57 µM), without a hit: at the highest dose activity change, negative = inhibition, actives largely listed as inhibitors | actives 0.72% (n = 360,000) | HEK-293 ATXN2-luciferase reporter, luminescence, 24 h; note: % is set by controls: 0 for no effect and ±100 for the full control effect; nearly all actives have a fitted effect of over 55% in size
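ATXN2-luciferase reporter cells (luciferase flanked by upstream and downstream ATXN2 gene portions) were treated 24 h at 37 °C with compounds at up to 57 uM. SteadyGlo luminescence gave expression; GF-AFC fluorescence gave viability.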
ATXN viability: cell viability loss in ATXN counter-screen. S2 cells (HEK-293 line with an ATXN2-luciferase reporter) viability, CellTiter-Fluor protease fluorescence, 24 h. Potency, µM (highest dose often 56.7 µM), usual class: cytotoxic. actives 0.49% (n = 400,000); note: nearly all actives have a fitted effect of over 40% in size
HT1080 IDH1KD tx: kills HT-1080 cells with IDH1 knockdown; Potency, µM (doses to about 46.1 µM), without a hit: top-dose activity, negative = toxicity, actives largely listed as cytotoxic; actives 2% (n = 360,000); HT-1080 IDH1 knockdown viability, ATP luminescence, 48 h;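 note: 0% = DMSO wells and -100% = cell-free medium wells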
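Luminescent ATP read-out (CellTiter-Glo, 10 min at room temperature) after 48 h compound exposure at 37 °C gave viability of IDH1-knockdown HT-1080 cells. Activity was normalised to DMSO and cell-free wells, then fitted as concentration-response curves.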
HepG2 viability: HepG2 cytotoxicity, counter-screen for TGF-b inhibitors; HepG2 CAGA-GFP viability, ATP luminescence, 18 h; Potency, µM (series often up to 46.1 µM), for the others: at the top dose activity change, negative = cytotoxicity, actives largely listed as cytotoxic; actives 0.76% (n = 410,000); AID 588856
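HepG2 CAGA-GFP cells (1000/well, DMEM with 1% FBS) received compound, then TGF-beta at 500 pg/mL final, and were incubated 18 hours at 37 degrees C. Viability was read by CellTiter-Glo luminescence. Media-only wells were set as complete cell-killing and DMSO as no toxicity.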
TGFb SMAD3 inh: inhibitors of TGF-b signaling | HepG2 CAGA-GFP TGF-b/SMAD3 reporter, GFP fluorescence, 18 h; TGF-beta stimulated, 500 pg/mL final | Potency, µM (doses to about 46.1 µM), inactives show at the top dose activity, negative = inhibition, usual class: inhibitors | actives 1.2% (n = 410,000); note: % is set by controls: 0 for no effect and ±100 for the full control effect; nearly all actives have a fitted effect of over 65% in size
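HEPG2 CAGA-GFP cells (1000/well, DMEM with 1% FBS) were pre-incubated 2 h at 37 degrees C, given compound by pin tool, then stimulated with TGF-beta at 500 pg/mL final for 18 h before per-cell GFP fluorescence imaging.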
An asterisk follows results filed as active; ! = a repeat was not active; [ ] = dose if it differs, or a comment. Calls come from the whole dose curve; as a rule, active = well fitted curve in the direction sought with a large enough effect; inconclusive = small, poorly fitted or top-dose-only effect, or another doubt; inactive = no such curve, though single readings can be large; an effect the other way counts as inactive or inconclusive. Potency is the fitted concentration of half-maximal effect.

Results for Cc1ccc(-c2nc(N3CCN(S(=O)(=O)c4ccc(F)cc4)CC3)c3ccc(Cl)cc3n2)cc1 ?
HepG2 viability: 17.9%; TGFb SMAD3 inh: 25.0%

Results for CN(CCOc1ccccc1)CC(O)COc1ccccc1 (stereo not given) ?
HT1080NT lethal: -6.0%; ATXN2 expr inh: -1.8%; ATXN viability: inactive; HT1080 IDH1KD tx: -9.0%; HepG2 viability: -6.0%; TGFb SMAD3 inh: 2.6%

How did Oc1ccc(C[C@H]2CNCCN2CCCCC2CCCCC2)cc1 do in these assays?
HT1080NT lethal: 23.1µM*; ATXN2 expr inh: 0.0%; ATXN viability: inconclusive; HT1080 IDH1KD tx: 23.1µM*; HepG2 viability: -111.2%; TGFb SMAD3 inh: inconclusive

How did CCOC(=O)c1c(S(=O)(=O)NCC(=O)N(C)Cc2ccccc2)c(C)n(C)c1C do in these assays?
ATXN2 expr inh: -1.4%; ATXN viability: inactive; HepG2 viability: -8.3%; TGFb SMAD3 inh: 6.2%

What do the screens show for `COc1ccc(C(C(=O)NC2CCCCC2)N(C(=O)CCl)c2cccc(Cl)c2)cc1` (stereo not given)?
HT1080NT lethal: 9.2µM*; ATXN2 expr inh: 6.31µM*; ATXN viability: 7.08µM*; HT1080 IDH1KD tx: 1.64µM*; HepG2 viability: 11.2µM*; TGFb SMAD3 inh: inconclusive

What do the screens show for `COc1ccc(CN(CCC(c2ccc(F)cc2)C2CCOC(C)(C)C2)C(=O)c2ccco2)cc1` (stereo not given)?
HT1080NT lethal: inconclusive; ATXN2 expr inh: -20.5%[11.3 µM]; ATXN viability: inactive; HT1080 IDH1KD tx: 25.9µM*; HepG2 viability: -32.7%; TGFb SMAD3 inh: inconclusive

Results for O=C(CC1Oc2ccccc2NC1=O)NCc1ccccc1 (stereo not given) ?
HT1080NT lethal: 4.3%; ATXN2 expr inh: 3.8%; ATXN viability: inactive; HT1080 IDH1KD tx: 4.5%; HepG2 viability: 0.6%; TGFb SMAD3 inh: -4.2%

Results for Cc1nc(SCC(=O)N2CCN(c3ccccc3)CC2)n[nH]1 ?
HT1080NT lethal: 9.2%; ATXN2 expr inh: -9.9%; ATXN viability: inactive; HT1080 IDH1KD tx: 3.8%; HepG2 viability: 10.2%; TGFb SMAD3 inh: 17.3%

What do the screens show for `CCCC(NCC(O)COc1ccc(-c2ccccc2)cc1)c1ccccc1` (stereo not given)?
HT1080NT lethal: -27.5%; ATXN2 expr inh: 18.9µM*; ATXN viability: inconclusive; HT1080 IDH1KD tx: 13µM*; HepG2 viability: -109.9%; TGFb SMAD3 inh: inconclusive

How did CCc1ccc(NC(=O)C2CCCN(c3nn4cc(-c5ccc(OC)cc5)nc4s3)C2)cc1 (stereo not given) do in these assays?
HepG2 viability: -7.2%; TGFb SMAD3 inh: -24.6%

What do the screens show for `O=c1cc(N2CCCCC2)c(-c2ccccc2)nn1Cc1c(Cl)cccc1Cl`?
HT1080NT lethal: 18.4µM*; ATXN2 expr inh: inconclusive; ATXN viability: inconclusive; HT1080 IDH1KD tx: 16.4µM*; HepG2 viability: 17.8µM*; TGFb SMAD3 inh: 10µM*

Results for c1cc2c(cc1C1CCCCC1)c1c3n2CCCNC3CCC1 (stereo not given) ?
HT1080NT lethal: 16.4µM*; ATXN2 expr inh: 28.2µM*; HT1080 IDH1KD tx: 20.6µM*; HepG2 viability: 12.6µM*; TGFb SMAD3 inh: 0.0%

What do the screens show for `CCC1CN(C(=O)N2CCC(C(=O)N3CCN(c4cc(C)ccc4C)CC3)CC2)c2ccccc2O1` (stereo not given)?
HepG2 viability: -73.1%; TGFb SMAD3 inh: 10µM*

How did C(=C\c1ccnc2ccccc12)/c1ccc2c(c1)OCO2 do in these assays?
HepG2 viability: -3.5%; TGFb SMAD3 inh: 7.8%

Results for C/C(=N/NC(=O)c1ccccn1)c1ccncc1 ?
HT1080NT lethal: 6.2%; ATXN2 expr inh: 9.0%; ATXN viability: inactive; HT1080 IDH1KD tx: 10.2%; HepG2 viability: 0.6%; TGFb SMAD3 inh: 20.3%

Results for CCOc1cc(C(=O)CSc2nnc(CNc3ccc(Cl)cc3)o2)ccc1NC(=O)CC ?
HT1080NT lethal: -22.1%; ATXN2 expr inh: 31.6µM*; ATXN viability: 20µM*; HT1080 IDH1KD tx: inconclusive; HepG2 viability: 10µM*; TGFb SMAD3 inh: inconclusive

How did CCC(=O)OCCNc1cc(Sc2nc3ccccc3[nH]2)c2nonc2c1[N+](=O)[O-] do in these assays?
HT1080NT lethal: inconclusive; ATXN2 expr inh: 28.2µM*; ATXN viability: 28.2µM*; HT1080 IDH1KD tx: inconclusive; HepG2 viability: -69.8%; TGFb SMAD3 inh: -27.2%

What do the screens show for `COc1ccc(CN(C)CC(O)COC(c2ccccc2)c2ccccc2)c(OC)c1OC` (stereo not given)?
HT1080NT lethal: 23.1µM*; ATXN2 expr inh: -35.7%; ATXN viability: inactive; HT1080 IDH1KD tx: inconclusive; HepG2 viability: -45.7%; TGFb SMAD3 inh: inconclusive

What do the screens show for `COc1ccc(C(=O)NCc2nnc(SCC(=O)Nc3ccccc3)n2-c2ccccc2)cc1`?
ATXN2 expr inh: -2.3%; ATXN viability: inactive; HepG2 viability: 6.4%; TGFb SMAD3 inh: -14.5%

How did COc1cc(OC)c(/C=C/c2ccncn2)c(OC)c1 do in these assays?
HepG2 viability: -1.0%; TGFb SMAD3 inh: inconclusive

What do the screens show for `C=C1C(=O)C23CCC4C(C)(C(=O)OC)CCCC4(C)C2CCC1(O)C3` (stereo not given)?
HT1080NT lethal: 9.2µM*; ATXN2 expr inh: inconclusive; ATXN viability: 5.32µM*; HT1080 IDH1KD tx: 2.31µM*; HepG2 viability: 2.82µM*; TGFb SMAD3 inh: 3.16µM*

What do the screens show for `COc1ccc(Br)cc1CN(C)CC(O)COc1ccc(Br)cc1` (stereo not given)?
HT1080NT lethal: 20.6µM*; ATXN2 expr inh: inconclusive; ATXN viability: inactive; HT1080 IDH1KD tx: inconclusive; HepG2 viability: 17.8µM*; TGFb SMAD3 inh: inconclusive

Results for Cc1c(Cl)cccc1N=Cc1ccc([N+](=O)[O-])s1 ?
HT1080NT lethal: 12.6µM*; ATXN2 expr inh: inconclusive; ATXN viability: inconclusive; HT1080 IDH1KD tx: 10µM*; HepG2 viability: -114.8%; TGFb SMAD3 inh: inconclusive

Results for O=c1[nH]c2ccc(NCc3ccccc3OCc3ccc(Cl)cc3)cc2[nH]1 ?
HT1080NT lethal: 16.4µM*; ATXN2 expr inh: inconclusive; ATXN viability: inconclusive; HT1080 IDH1KD tx: inconclusive; HepG2 viability: -30.1%; TGFb SMAD3 inh: inconclusive

What do the screens show for `O=C(Nc1cccc(OCc2cc(=O)n3ccccc3n2)c1)Nc1cccc(C(F)(F)F)c1`?
HepG2 viability: -9.6%; TGFb SMAD3 inh: -25.1%

Results for CN1C2CCC1/C(=C\c1ccccc1F)C(=O)/C2=C/c1ccccc1F ?
HT1080NT lethal: inconclusive; ATXN2 expr inh: -36.5%; ATXN viability: inconclusive; HT1080 IDH1KD tx: 11.6µM*; HepG2 viability: -27.0%; TGFb SMAD3 inh: 0.2%

How did COc1ccc(C)cc1-n1nnnc1SCc1nc(N)nc(N(C)C)n1 do in these assays?
HT1080NT lethal: inconclusive; ATXN2 expr inh: -20.2%; ATXN viability: inactive; HT1080 IDH1KD tx: inconclusive; HepG2 viability: -36.5%; TGFb SMAD3 inh: 11.2µM*

What do the screens show for `Cc1ccc2cccc(NC(=S)NC(=O)c3ccn(C)n3)c2n1`?
HT1080NT lethal: 7.94µM*; ATXN2 expr inh: -11.4%; ATXN viability: inactive; HT1080 IDH1KD tx: 7.94µM*; HepG2 viability: -28.5%; TGFb SMAD3 inh: -26.8%
